From PubChem
Shown is part of a subset that was picked to be rich in hits.
GIRK2 act: Activators of human GIRK2-containing channels; activation (% efficacy), % for hits at 37.5 µM; P48051; 34,000 tested, under 10 active; HEK293 GIRK2/NPY4 cells, thallium flux fluorescence;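 active means primary screen hit, no activity in plain HEK293 cells, and in GIRK2-only cells above 5% efficacy rising with concentration; inactive means the rest, including fluorescent compounds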;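 further: efficacy is normalized control-subtracted fluorescence 15 s after thallium addition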
AMPAR-TARP mod: GluA2-stargazin AMPA receptor complex modulation; HEK293 GluA2+stargazin, membrane potential dye (FDSS), glutamate EC50; hits were called plate by plate, in both directions; calls only at 30 µM; hit rate 3.5% among 40,000; AID 1259245;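 active means any of four per-well response measures lying three or more SD from its plate-wide compound average, in either direction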
Numbers without * were called inactive.

O=C(NCC(O)(c1ccccc1)C(F)(F)F)C1c2ccccc2Oc2ccccc21 (stereo not drawn) was read as GIRK2 act inactive and AMPAR-TARP mod active.
For O=[N+]([O-])c1ccc(S(=O)(=O)NCC2COC3(CCCCC3)O2)cc1 (stereo not drawn) the results were GIRK2 act inactive and AMPAR-TARP mod inactive.
For Cc1cc(-c2nnc(NC(=O)c3ccc(S(C)(=O)=O)cc3)o2)nn1C the results were GIRK2 act inactive and AMPAR-TARP mod inactive.
For O=C(CCc1ccccc1)NCCn1ncc2c(N3CCCC3)ncnc21 the results were GIRK2 act inactive and AMPAR-TARP mod inactive.
`CSc1ccc(-c2noc(CSc3nc4ccccc4c(=O)n3Cc3ccco3)n2)cc1` gave AMPAR-TARP mod inactive.
`CC(C)c1nnc(C2CCN(C(=O)c3nc4ccccc4s3)CC2)o1` gave GIRK2 act inactive and AMPAR-TARP mod inactive.
COc1ccc(-c2nnc(NC(=O)c3ccn(C)n3)o2)cc1OC was read as GIRK2 act inactive and AMPAR-TARP mod inactive.
For O=C(/C=C/c1ccccc1)NCC1COC2(CCCCC2)O1 (stereo not drawn) the results were GIRK2 act inactive.
For CSc1nn(CC(=O)Nc2cccc(C)c2C)c(N)c1S(C)(=O)=O the results were GIRK2 act inactive and AMPAR-TARP mod active.
For COc1ccc(Cl)cc1NC(=O)Nc1cc(N2CCCS2(=O)=O)ccc1OC the results were GIRK2 act inactive and AMPAR-TARP mod active.
Screening CCOC(=O)Cc1csc(NC(=O)Cc2cc(-c3cccc(OC)c3)on2)n1 returned GIRK2 act inactive and AMPAR-TARP mod inactive.
For CC1=NN(c2ccccc2)C(=O)C1C(=O)c1ccc(Br)o1 (stereo not drawn) the results were GIRK2 act inactive and AMPAR-TARP mod active.
`CCOC(=O)c1ccc(NC(=O)C2CC=CCC2(C)C(=O)O)cc1` (stereo not drawn) gave AMPAR-TARP mod inactive.
O=C(NCc1cccs1)C(=O)NCC1CCN(Cc2cccs2)CC1 was read as GIRK2 act inactive and AMPAR-TARP mod inactive.
For COc1ccc(S(=O)(=O)Nc2cc(-c3ccco3)nn2C2CCS(=O)(=O)C2)cc1 (stereo not drawn) the results were GIRK2 act inactive and AMPAR-TARP mod inactive.
Screening COc1ccc(-c2nnc3ccc(OCCNC(=O)Nc4ccc(Cl)cc4)nn23)cc1 returned GIRK2 act inactive and AMPAR-TARP mod inactive.
`COc1cccc(NC(=O)Cn2c3c(c(=O)n(C4CCCCC4)c2=O)CCC3)c1` gave GIRK2 act inactive and AMPAR-TARP mod inactive.
`CCOC(=O)C1=C(C)NC(=O)NC1c1ccc(OC)cc1` (stereo not drawn) gave AMPAR-TARP mod inactive.
For CC(O)(CNC(=O)C(=O)Nc1ccc2c(c1)OCCO2)c1ccc(-c2ccccc2)cc1 (stereo not drawn) the results were GIRK2 act inactive and AMPAR-TARP mod inactive.
`COc1ccc(N2C(=O)CS(=O)(=O)C23C(=O)N(Cc2ccccc2C)c2ccccc23)cc1` (stereo not drawn) gave AMPAR-TARP mod active.
Screening CCN1C(=O)CCc2cc(NC(=O)c3cc(OC)c(OC)c(OC)c3)ccc21 returned AMPAR-TARP mod inactive.
For CCOc1ccc(-c2nnc(NC(=O)CC)o2)cc1OCC the results were GIRK2 act inactive and AMPAR-TARP mod active.
For COC(=O)c1ccccc1-n1c(=O)c2ccccc2c2ccccc2c1=O the results were AMPAR-TARP mod inactive.
For O=C(CC1CCCC1)Nc1nc(CSCc2ccc(F)cc2)cs1 the results were GIRK2 act inactive and AMPAR-TARP mod active.
COc1cc(NC(=O)CC(C)C)ccc1N1CCCCC1=O was read as GIRK2 act inactive and AMPAR-TARP mod inactive.
`CC1CN(C)CCN1CC1CCN(C(=O)Cc2ccc(F)cc2)CC1` (stereo not drawn) gave GIRK2 act inactive and AMPAR-TARP mod inactive.
Screening O=C(CC1Nc2cccc3cccc(c23)NC1=O)Nc1cccc(C(F)(F)F)c1 (stereo not drawn) returned AMPAR-TARP mod active.
O=C(CCSc1ccccc1)Nc1ccc(CC(=O)N2CCC(O)CC2)cc1 was read as GIRK2 act inactive.
`CC1=C(C(=O)Nc2cccc(F)c2)C(c2cccc(Oc3ccccc3)c2)C2=C(CC(C)(C)CC2=O)N1` (stereo not drawn) gave AMPAR-TARP mod inactive.
COc1ccc(CCC(=O)Nc2sc(SCC(N)=O)nc2-c2ccccc2)cc1 was read as GIRK2 act inactive and AMPAR-TARP mod inactive.
CCS(=O)(=O)c1ccc(CC(=O)Nc2sc3c(c2C(N)=O)CCC(C)C3)cc1 (stereo not drawn) was read as AMPAR-TARP mod inactive.
Screening CS(=O)(=O)Nc1cccc(NC(=O)COc2ccc3c(c2)C(=O)CC3)c1 returned GIRK2 act inactive and AMPAR-TARP mod inactive.
Screening COC(=O)c1ccccc1NC(=O)CC1Nc2cccc3cccc(c23)NC1=O (stereo not drawn) returned AMPAR-TARP mod inactive.
For CC1Cc2cc(-c3cc(CC(=O)NCc4ccco4)no3)ccc2O1 (stereo not drawn) the results were GIRK2 act inactive and AMPAR-TARP mod active.
For Cc1cc(-c2nnc(NC(=O)/C=C/c3ccccc3)o2)nn1C the results were GIRK2 act inactive and AMPAR-TARP mod inactive.
For CSc1nn(CC(=O)Nc2cccc(Cl)c2)c(N)c1S(=O)(=O)c1ccccc1 the results were AMPAR-TARP mod active.
`O=C(CSCc1ccccc1)NCC(O)(c1ccccc1)C(F)(F)F` (stereo not drawn) gave GIRK2 act inactive and AMPAR-TARP mod inactive.
CN(c1ccc(F)cc1)S(=O)(=O)c1ccsc1-c1nc(-c2ccc(F)cc2)no1 was read as GIRK2 act inactive and AMPAR-TARP mod inactive.
Screening O=C(NCCCN1CCOC(c2ccccc2)C1)c1cccc(C(F)(F)F)c1 (stereo not drawn) returned GIRK2 act inactive and AMPAR-TARP mod inactive.
`Cc1nc(NCC2CCCO2)nc(Nc2ccc(F)cc2)c1[N+](=O)[O-]` (stereo not drawn) gave GIRK2 act inactive and AMPAR-TARP mod inactive.
COc1ccc(NC(=O)c2cc(=O)c(OC)co2)c(OC)c1 was read as GIRK2 act inactive and AMPAR-TARP mod active.
For CC(C)NC(=O)CSc1nnc(N2CCN(c3ccc(F)cc3)CC2)s1 the results were GIRK2 act inactive and AMPAR-TARP mod active.
Screening COc1ccc(C(=O)/C=C/c2cccs2)c(OC(=O)N2CCOCC2)c1 returned AMPAR-TARP mod inactive.
`O=c1[nH]c2c(s1)C1c3ccccc3OC3CCCC(S2)C31` (stereo not drawn) gave AMPAR-TARP mod active.
For COc1ccc(C(=O)/C=C/c2ccccc2Cl)c(OC)c1 the results were AMPAR-TARP mod inactive.
COc1ccc(S(=O)(=O)NCCOc2ccc(-c3ccc(F)cc3)nn2)cc1F was read as GIRK2 act inactive and AMPAR-TARP mod active.
Screening O=C(NCC1(O)CCc2ccccc21)Nc1ccccc1Cl (stereo not drawn) returned GIRK2 act inactive and AMPAR-TARP mod inactive.
`COc1cccc(C(CNC(=O)c2ccccc2Br)N2CCOCC2)c1` (stereo not drawn) gave GIRK2 act inactive and AMPAR-TARP mod inactive.
Screening O=C(Nc1ccc(F)c(F)c1)c1sccc1S(=O)(=O)N1CCN(c2ccccc2)CC1 returned GIRK2 act inactive and AMPAR-TARP mod active.
For CCOc1ccccc1N1C(=O)CC(N2CCN(c3ccccc3)CC2)C1=O (stereo not drawn) the results were GIRK2 act inactive and AMPAR-TARP mod inactive.
Screening Cc1cccc(Nc2ccc(N3CCN(C(=O)c4c(F)cccc4F)CC3)nn2)n1 returned GIRK2 act inactive.
